In PubChem BioAssay (NCATS):
Records with an inconclusive call do not appear. Where a call stands in place of a potency, no number is given. Activity calls are given as the source filed them. Calls follow the shape of the dose curve; as a rule, active = well fitted cell-killing curve with a large enough effect; inconclusive = small, poorly fitted or top-dose-only effect, or effect the other way; inactive = no such curve, though single readings can be large or run the other way.

test: Viability qHTS for spleen associated tyrosine kinase inhibitor (SYKi) naive MV4-11 cells (AID 1963823); details: MV4-11 AML viability, CellTiter-Glo luminescence, 72 h; series mostly up to 45 µM; also: nearly all actives have a fitted effect of over 40% in size
In short: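 Read-out: CellTiter-Glo luminescence. Exposure: 72 hr, 37 C, 5% CO2, 95% humidity. Cells: MV4-11 without SYK inhibitor history, 500/well, qHTS format.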
Potency is read from the fitted curve at half-maximal effect.

SMILES | Potency
CC1(C)CC2C(O)C3=C(CC(C)(O)C2C1)C(=O)OC3 (stereo unspecified) | inactive
COC(=O)C[C@H]1[C@]2(C)C3=C(C)[C@H](c4ccoc4)C[C@H]3O[C@@H]2[C@H](O)C2[C@](C)(C(=O)OC)C=CC(=O)[C@@]21C (stereo partly specified) | inactive
O=S(=O)(c1ccc(S(=O)(=O)n2cnc3ccccc32)cc1)N1CCCCCC1 | inactive
O=C1NC(=O)C(c2cn(-c3ccccc3)nc2-c2ccc(F)cc2)N1 (stereo unspecified) | inactive
COC(=O)C1=CO[C@@H](O[C@@H]2O[C@H](CO)[C@@H](O)[C@H](O)[C@H]2O)[C@H]2[C@@H]1[C@H](O)C[C@]2(C)O | inactive
Nc1ccc(-c2ccnc(NCCCNC(=O)c3c(Cl)cccc3Cl)n2)cc1 | 1300 nM (active)
C=C(CCC1=C(C)[C@H]2[C@H](CC3[C@@H]4CC=C5C[C@@H](O)C[C@@H](O)[C@]5(C)C4[C@H](O)C[C@@]32C)O1)CO[C@@H]1O[C@H](CO)[C@@H](O)[C@H](O)[C@H]1O (stereo partly specified) | 611 nM (active)
CC1(C)CC[C@]2(C(=O)O[C@@H]3O[C@H](CO)[C@@H](O)[C@H](O)[C@H]3O)[C@H](O)C[C@]3(C)C(=CCC4[C@@]5(C)CC[C@H](O[C@@H]6OC[C@@H](O)[C@H](O)[C@H]6O)[C@@](C)(C(=O)O)C5CC[C@]43C)[C@@H]2C1 (stereo partly specified) | inactive
C=C1C[C@]23C[C@H]1[C@@H](O)C[C@H]2[C@@]12C=C[C@H](O)[C@@](C)(C(=O)O1)[C@H]2[C@@H]3C(=O)O | inactive
C[C@@H]1CC[C@@]23CC[C@]4(C)[C@@](C=CC5[C@@]6(C)CC[C@H](O)C(C)(C)C6CC[C@]54C)(OC2=O)C3[C@H]1C (stereo partly specified) | inactive
CC(=O)CC1CCC(C(C)C(=O)OCC(O)CO)O1 (stereo unspecified) | inactive
